# From PubChem BioAssay (NCATS)
# Results filed as inconclusive are left out. A call without a number means that no potency is given here. The source made the active and inactive calls. The call rests on the fitted dose curve; in most records, active means well fitted cell-killing curve with a large enough effect; inconclusive means small, poorly fitted or top-dose-only effect; inactive means no such curve, though single readings can be large or run the other way.
# Assay: qHTS of pediatric cancer cell lines to identify multiple opportunities for drug repurposing: Primary screen for SK-N-MC cells (AID 1347093)
# Conditions: SK-N-MC viability, CellTiter-Glo luminescence, 48 h; series mostly up to 46 µM
# Excerpt: Drug repurposing or repositioning has been offered as a strategy for drug development in oncology programs. This approach has special potential for childhood cancers and other rare or orphan diseases, where the expected return on new drug development has been a disincentive to pharmaceuticals.
# In this project we exploit the poly-pharmacology of drugs to discover new indications via phenotypic screening of a panel of 19 well-characterized cell lines derived from solid tumors seen in children and adolescents. The goal is to identify approved drugs with previously unrecognized anticancer properties that has the potential to reveal new mechanisms and biological processes involved in carcinogenesis or drug resistance. We employed a titration-based paradigm (quantitative high-throughput screening or qHTS), where all compounds were tested at multiple concentrations for their effect on cell viability. Concentration-response curves (CRCs) were derived directly from the primary screen, and both potency and efficacy values were used to identify compounds with robust bioactivity profiles. We screened the NIH Chemical Genomics Center (NCGC) Pharmaceutical Collection (NPC) and Mechanism Interrogation Plate (MIPE) small molecule collections of approved and investigational compounds against these cell lines; and measured metabolically active cells after 48 hours of compound treatment as a proxy for cell viability.
# Assay Submitter: Nathalia J. Martinez, National Center for Advancing Translational Sciences, National Institutes of Health, Rockville, MD, USA; email: natalia.martinez@nih.gov
# [1] Shen, M et al. Quantitative high-throughput phenotypic screening of pediatric cancer cell lines identifies multiple opportunities for drug repurposing. Oncotarget 2017 Dec 19;9(4):4758-4772. PMID 29435139.
# The cells were obtained from University of North Carolina (UNC), Pediatric Preclinical Testing Program (PPT), and Coriell Institute (CI).
# qHTS cell viability assay:
# Cells were assayed in growth media at a density of 500-1,000 cells/well. Five microliters of cells were dispensed into 1,536-well, white, solid-bottom, TC-treated plates (Greiner Bio One) using a multidrop dispenser and incubated at 37 degrees C, 5% CO2, under a humidified atmosphere for 5 hours. Twenty-three nanoliters of compounds and controls (neutral control DMSO or positive control bortezomib at final concentration of 2.3 µM) were subsequently transferred by Kalypsys pintool. For primary screens, the MIPE collection was tested at 11-point dilutions (final concentrations range from 0.78 nM to 46 µM) and the NPC collection at 8-point dilutions (final concentrations range from 0.59nM to 46 µM). Compounds tested in follow-up screens were assayed at 11-point dilutions. Cells were incubated for 48 hours, followed by addition of 3 uL of CellTiter-Glo (Promega). After a 15 min incubation at room temperature, samples were analyzed for luminescence intensity using a ViewLux High-throughput CCD imager equipped with clear filters.
row,Structure (SMILES),Potency
1,CC1CC(OC(=O)c2ccccc2O)CC(C)(C)C1 (stereo not given),inactive
2,CC(C)(C)C(=O)OCOC(=O)[C@@H]1N2C(=O)[C@@H](NC(=O)[C@H](N)c3ccccc3)[C@H]2SC1(C)C,inactive
3,CC(=O)Nc1cccc(O)c1,inactive
4,CCCCCCCCCCCCCCCCCCO,inactive
5,CCc1cccc(CC)c1NC(=O)CN(CC(=O)O)CC(=O)O,inactive
6,C=CCNC(N)=S,inactive
7,Cc1ccc(S(=O)(=O)NC(=O)NC2CCCCCCC2)cc1,inactive
8,CCCC(O)C(CC)CO (stereo not given),inactive
9,C[N+]1(C)CCCC(OC(=O)C(O)(c2ccccc2)c2ccccc2)C1 (stereo not given),inactive
10,C=CCN1C[C@H](C(=O)N(CCCN(C)C)C(=O)NCC)C[C@@H]2c3cccc4[nH]cc(c34)C[C@H]21,inactive
11,CC(=O)N1C[C@H](O)C[C@H]1C(=O)O,inactive
12,CCCCCC(N)=O,inactive
13,CCCCCCCC(=O)OCC(O)CO (stereo not given),inactive
14,CCOC(=O)[C@H](CCc1ccccc1)N[C@@H](C)C(=O)N1CCC[C@H]1C(=O)O,inactive
15,Cc1ccc(S(=O)(=O)NC(=O)NC2CCCCC2)cc1,inactive
16,NNc1nnc(NN)c2ccccc12,inactive
17,Cc1c(I)c(=O)n(-c2ccccc2)n1C,inactive
18,Cc1cc(OI)c(C(C)C)cc1-c1cc(C(C)C)c(OI)cc1C,inactive
19,Cc1c(C(=O)NCCO)[n+](=O)c2ccccc2n1[O-],inactive
20,NS(=O)(=O)c1cc(C2(O)NC(=O)c3ccccc32)ccc1Cl (stereo not given),inactive

row,Structure (SMILES),Potency
1,CC(=O)N[C@@H](CC(C)C)C(=O)O,inactive
2,CC[N+](CC)(CC(=O)Nc1c(C)cccc1C)Cc1ccccc1,inactive
3,CCCOC(=O)c1ccc(N)cc1,inactive
4,CN1C[C@@H]2C[C@H]1CN2c1cc2c(cc1F)c(=O)c(C(=O)O)cn2C1CC1,inactive
5,O=C(O)CCC(=O)O,inactive
6,NC(=O)NC1NC(=O)NC1=O (stereo not given),inactive
7,O=C(O)/C=C/c1ccc(Cn2ccnc2)cc1,inactive
8,C=CCOc1ccccc1OCC(O)CNC(C)C (stereo not given),inactive
9,O=C1c2cccc(O)c2C(=O)c2c(O)cccc21,inactive
10,CN1CC(=O)NC1=N,inactive
11,CCCCOC(=O)c1ccc(N)cc1,inactive
12,O=C(OOC(=O)c1ccccc1)c1ccccc1,inactive
13,Cc1ccsc1C(=CCCN1CCC[C@@H](C(=O)O)C1)c1sccc1C,inactive
14,O=C(O)CCCCC1CCSS1 (stereo not given),inactive
15,Cc1cc(O)cc(C)c1Cl,inactive
16,O=C(Cn1ccnc1[N+](=O)[O-])NCCO,inactive
17,CC(O)CCCCn1c(=O)c2c(ncn2C)n(C)c1=O (stereo not given),inactive
18,CC(C)=CCC/C(C)=C/CO,inactive
19,C[C@@H](c1ncncc1F)C(O)(Cn1cncn1)c1ccc(F)cc1F (stereo not given in full),inactive
20,CCS(=O)(=O)CCn1c([N+](=O)[O-])cnc1C,inactive
